# ALDH1A1 block – qHTS Assay for Inhibitors of Aldehyde Dehydrogenase 1 (ALDH1A1); Aldehyde dehydrogenase 1A1 (Homo sapiens), P00352; Purified ALDH1A1, NADH fluorescence, propionaldehyde substrate; Potency, µM (highest dose often 75.3 µM), for inactives: at the top dose activity, negative = inhibition, most hits filed as inhibitors; actives 7.3% (n = 220,000); AID 1030, 2008;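 further: plate controls were no enzyme wells and a reference inhibitor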
# KDM4E inh – qHTS Assay for Inhibitors of Human Jumonji Domain Containing 2E (JMJD2E); Lysine-specific demethylase 4E (Homo sapiens), B2RXH2; JMJD2E catalytic domain, FDH-coupled NADH fluorescence (FDH is formaldehyde dehydrogenase); Potency, µM (top dose mostly 57.1 µM), without a hit: at the top dose activity change, negative = inhibition, hits mostly inhibitors; actives 1.6% (n = 230,000); AID 2147, 2009;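 further: 0% = wells with enzyme and -100% = buffer wells without enzyme; nearly all actives have a fitted effect of over 50% in size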
# Target sequence (B2RXH2 1-337 limits assumed): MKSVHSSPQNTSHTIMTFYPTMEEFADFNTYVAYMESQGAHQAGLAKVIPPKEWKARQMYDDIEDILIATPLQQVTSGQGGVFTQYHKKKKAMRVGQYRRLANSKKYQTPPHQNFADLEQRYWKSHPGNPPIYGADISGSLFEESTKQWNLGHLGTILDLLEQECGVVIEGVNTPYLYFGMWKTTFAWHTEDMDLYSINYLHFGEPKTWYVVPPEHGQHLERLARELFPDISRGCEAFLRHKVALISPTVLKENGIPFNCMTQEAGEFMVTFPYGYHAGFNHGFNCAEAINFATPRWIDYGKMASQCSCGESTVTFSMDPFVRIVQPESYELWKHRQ
# HttQ103 aggreg – qHTS Multiplex Assay to Identify Dual Action Probes in a Cell Model of Huntington: Aggregate Formation (GFP) | PC12 HttQ103-GFP aggregates, Acumen cytometry, 40 h | Potency, µM (titrated, usually from 46.1 µM), inactives show top-dose activity change, negative = inhibition, actives largely listed as inhibitors | actives 1.1% (n = 220,000); active means well fitted curve in the direction sought with a large enough effect; inconclusive means small, poorly fitted or top-dose-only effect, or another doubt; inactive means no such curve, though single readings can be large; an effect the other way counts as inactive or inconclusive; further: on the % scale 0 is the no-effect control and ±100 the full control effect; nearly all actives have a fitted effect of over 60% in size
#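 Steps: seed 1500 PC12 HTTQ103-GFP cells/well; add tebufenozide, 100 nM final; add compound titration; add ATPLite reagent; quantify GFP aggregates by laser scanning cytometry.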
# HTT ATP protect – qHTS Multiplex Assay to Identify Dual Action Probes in a Cell Model of Huntington: Cytoprotection (ATP). PC12 HTT-Q103 induced, cytoprotection, ATP luminescence, 40 h. Potency, µM (top dose mostly 56.4 µM), for inactives: cytoprotection (ATP increase), most hits filed as activators. actives 0.14% (n = 230,000). AID 1471, 2008; active means well fitted curve in the direction sought with a large enough effect; inconclusive means small, poorly fitted or top-dose-only effect, or another doubt; inactive means no such curve, though single readings can be large; an effect the other way counts as inactive or inconclusive; further: % of control where 0% means no effect; nearly all actives have a fitted effect of over 45% in size
#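 Compounds were screened for protection of PC12 cells against cell death after tebufenozide induction (100 nM final) of mutant Huntingtin exon 1 (Q103) fused to GFP.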
# Lamin A splicing – qHTS Assay for Modulators of Lamin A Splicing. HeLa LMNA splicing GFP/RFP minigene ratio, 48 h. Potency, µM (titrated, usually from 46.1 µM), for inactives: at the top dose ratio change, negative = inhibition, most hits filed as inhibitors. actives 0.01% (n = 200,000). AID 1487, 2009; active means well fitted inhibition curve with a large enough effect in the signal ratio, with a control signal flat, not every such curve was filed as active; inconclusive means small, poorly fitted or top-dose-only effect, or effect the other way, or a change in a side signal; the % refers to the signal ratio; further: on the % scale 0 is the no-effect control and ±100 the full control effect
#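 S3 HeLa cells stably expressing lamin A-EGFP splicing minigene plus DsRed2, 600 cells/well, 48 h compound exposure at 37C. Laser-scanning cytometry; analysed as GFP (500-530 nm)/RFP (575-640 nm) total intensity ratio; 0.5% DMSO vehicle.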
# HPGD inh – qHTS Assay for Inhibitors of HPGD (15-Hydroxyprostaglandin Dehydrogenase); Potency, µM, for the others: top-dose activity change, negative = inhibition, usual class: inhibitors; purified HPGD, NADH fluorescence kinetic, PGE2 substrate; actives 4.3% (n = 150,000); 15-hydroxyprostaglandin dehydrogenase [NAD(+)] (Homo sapiens), P15428; further: on the % scale 0 is the no-effect control and ±100 the full control effect
# Target sequence (P15428 whole entry, looked up): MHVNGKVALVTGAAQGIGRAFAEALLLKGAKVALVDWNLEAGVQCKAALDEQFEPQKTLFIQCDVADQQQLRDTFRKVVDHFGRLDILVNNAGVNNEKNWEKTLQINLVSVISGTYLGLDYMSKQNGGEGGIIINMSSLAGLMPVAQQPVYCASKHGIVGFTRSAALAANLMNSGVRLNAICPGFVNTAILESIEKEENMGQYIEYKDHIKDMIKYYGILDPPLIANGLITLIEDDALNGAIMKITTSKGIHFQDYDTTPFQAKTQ
#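 NADH formation kinetics: reaction with 30 uM PGE2 and 1 mM NAD+ (final), 20 nM enzyme, Tris-HCl pH 8 with Tween 20, after 15 min compound preincubation at room temperature. Fluorescence change, last versus first of five reads.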
# * hit, by the source's call; ? = inconclusive; . = no result shown; [ ] = dose if it differs, or a comment. Only some compounds are listed: those with a hit (about 9.2% of all), similar ones and a draw of the others. Unless noted, the call rests on the fitted dose curve; in most records, active means well fitted inhibition curve with a large enough effect (not every such curve was filed as active); inconclusive means small, poorly fitted or top-dose-only effect, or another doubt; inactive means no such curve, though single readings can be large or run the other way. Potency means the concentration at half of the fitted maximal effect.
SMILES,ALDH1A1 block,KDM4E inh,HttQ103 aggreg,HTT ATP protect,Lamin A splicing,HPGD inh
CCN1C(=O)CC(C(=O)Nc2ccc(F)cc2)SC1=Nc1cccc(OC)c1 (centres undefined),10µM*,-1%,-30%,-35%,-30%,-3%
NC(=O)[C@@H]1CCOc2c(I)cc([N+](=O)[O-])cc2C(=O)N[C@@H](CO)C(=O)NCC(=O)N1,-4%,-5%,22%,.,-5%,-5%
O=C1CCCc2c1cc(C(=O)Nc1ccc(Br)cn1)c(=O)n2-c1ccccc1,?,?,-8%,-59%,5%,35µM*
Cc1ccccc1OCCOc1ccccc1C=C(C#N)C#N,3.5µM*,?,3%,-8%[10 µM],?,-13%
COc1ccc(NC(=O)COC(=O)c2ccc(Cl)c(S(N)(=O)=O)c2)c([N+](=O)[O-])c1,?,12%,-10%[9.22 µM],-14%[10 µM],1%[46 µM],.
O=C(N1CCN(Cc2ccccc2)CC1)C12CC3CC(CC(C3)C1)C2,6.3µM*,-8%,?,-5%[10 µM],-24%,-3%
CCOC(=O)c1c(NC(=O)CC)sc(C(C)=O)c1C,14µM*,-5%,26%,-27%[10 µM],0%,?
O=S(=O)(c1ccccc1)N1CCC2(CCCN(Cc3ccncc3)C2)CC1,?,.,.,10%,.,-7%
C/C(CC(=O)Nc1ccc(OCc2ccccc2)cc1)=N\NC(=O)C(=O)Nc1ccc(C)c(Cl)c1,14µM*,-12%,-33%,-39%,14%,-13%
Cc1cc(NC(=O)CSCC(=O)N(c2cccc(Cl)c2)C(C(=O)NC2CCCCC2)c2ccc(O)c(O)c2)no1 (centres undefined),-6%,10µM*,10%,22%[10 µM],?,-9%
Cc1ccc2cc(C#N)c(SCC(=O)NCc3ccco3)nc2c1,?,?,5%,-8%[10 µM],12%,-16%
O=C(Oc1ccccc1)N1CCC2(CC1)CCN(c1ccccc1)CC2,?,.,.,6%,.,-6%
CC1CCN(S(=O)(=O)c2cc(C(=O)NCc3ccc(F)cc3)n(C)c2)CC1,.,.,.,.,-2%[46 µM],.
Cc1ccc2[nH]c3c(=O)n(CC(=O)N(CCN(C)C)Cc4ccccc4)ncc3c2c1,.,.,.,.,-13%[46 µM],.
COc1ccc(/C=C2\OC(=S)N(C)C2=O)cc1,20µM*,-1%,-9%,-17%[10 µM],?,-9%
CCOC(=O)c1c(CC(C)C)csc1NC(=O)CCl,8.9µM*,-7%,11%,?,2%,-8%
CCOC(=O)/C(C#N)=C1/C=Nc2ccccc2N1,-10%,-2%,0%,-13%,-1%,-13%
CN/N=C(\Cc1nc2ccccc2[nH]1)c1ccc([N+](=O)[O-])cc1,20µM*,?,18%,-42%,.,.
O=C1c2nccnc2C(=O)N1c1ccc(C(F)(F)F)cc1,-9%,-6%,18%,-24%,6%[46 µM],.
C[C@@H]1C[C@H](OC(=O)[C@@H](O)c2ccccc2)CC(C)(C)N1C,5%[20.9 µM],8%[25.5 µM],.,-37%[17.1 µM],-12%,-8%
O=C(CN1c2ccc(Br)cc2-c2ccccc2S1(=O)=O)N1CCCCC1,.,.,.,.,13%[46 µM],.
CCCCc1nc2c(c3c1C[C@H](C)OC3)CN(C(=O)N[C@@H](C)c1ccccc1)CC2,15%[13.5 µM],7%[11.4 µM],.,4%[10 µM],9%[9.22 µM],-7%
Cc1cc(C)c(NC(=O)CSc2nccn2C)c(C)c1,-7%,6%,4%,-3%[10 µM],4%,6.3µM*
CC(C)c1ccc2c(c1)-c1ccccc1S(=O)(=O)N2CC(=O)N1CCCCC1,.,.,.,.,-6%[46 µM],.
Fc1ccccc1COc1cccc(/C=N/n2cnnc2)c1,1%,?,?,-14%,?,-22%
SMILES,ALDH1A1 block,KDM4E inh,HttQ103 aggreg,HTT ATP protect,Lamin A splicing,HPGD inh
Cc1ccc(C)c(-n2c(-c3ccc4c(c3)OCO4)n[nH]c2=S)c1,?,?,-10%,-14%,9%,?
Cc1ccc2[nH]c(=O)c(CN(CCCN3CCOCC3)C(=O)Nc3cccc(Cl)c3)cc2c1,-11%,?,15%,12%[10 µM],-13%,-2%
CCN(CC)C(=O)c1sc2nc(-c3ccc(OC)cc3)cn2c1C,-14%,10%,3%,-31%,2%,14µM*
CCOC(=O)CSc1nnc(CSc2nc3ccccc3c(=O)[nH]2)n1-c1ccccc1,?,2%,-4%,3%,-4%,4.5µM*
COc1cc(C(C)=O)ccc1OCC(O)CN1CCN(S(=O)(=O)c2ccccc2)CC1 (centres undefined),28µM*,-5%,6%,-5%,3%,-9%
CC(C)NC(=O)C1CCN(c2ccc(S(=O)(=O)N3CCOCC3)cc2Cl)CC1,.,1%,19%[9.22 µM],-9%[10 µM],.,.
Cc1cc(NC(=O)CCl)n(-c2nc3ccccc3s2)n1,4µM*,-23%,?,-27%[10 µM],-3%[46 µM],.
CCC(CC)NCc1ccc2c(c1)c1ccccc1n2CC,20µM*,1%,-25%[9.22 µM],-12%[10 µM],.,.
O=C(N/N=C/C=C\c1ccccc1[N+](=O)[O-])c1ccccn1,-13%,-1%,-19%,-1%[10 µM],-6%,-25%
COc1cc(C(=O)NCC(=O)OCc2ccccc2Cl)cc(OC)c1OC,-11%,-7%,31%,-15%,.,.
COC(=O)c1cc(OC)c(OC)cc1NC(=O)c1c(-c2ccccc2Cl)noc1C,28µM*,?,13%,-36%,9%,-12%
S=C(c1ccccc1)N1CCN(C(=S)c2ccccc2)CC1,1%,4%,6%,-6%[10 µM],-6%,-2%
O=C(O)c1ccccc1Cl,?,.,.,-111%,.,-10%
COCCn1nnnc1C(c1cc2cc(OC)ccc2[nH]c1=O)N1CCC(Cc2ccccc2)CC1 (centres undefined),?,?,?,9%[10 µM],-5%,?
CCOc1cc(/C=N/NC(=O)c2cccc([N+](=O)[O-])c2)ccc1OS(=O)(=O)c1ccccc1,?,12%,-4%,-18%,-4%,-8%
CS(=O)(=O)N1CCC2(CCCN(Cc3ccc(C#N)cc3)C2)CC1,3%,.,.,7%,.,-3%
O=C(O)c1ccc(N2Cc3ccccc3C2)cc1O,28µM*,?,0%,0%,4%,16µM*
COc1ccc(-c2cnnc(N/N=C/c3ccc(O)c(O)c3)n2)cc1,-11%,25µM*,11µM*,-59%[10 µM],?,-19%
Brc1ccc2[nH]c3c(N4CCc5ccccc5C4)ncnc3c2c1,?,3.5µM*,?,-39%,?,?
O=C(NNC(=S)NCc1ccc(Cl)cc1)c1ccc2c(c1)OCO2,6%,-19%,-25%[9.22 µM],-8%[10 µM],9%[46 µM],.

# Source: PubChem (National Center for Advancing Translational Sciences (NCATS))
